This is a sample that favours compounds with a hit; in the whole collection about 6.8% have one here.
A340 absorber: absorbance at 340 nm | compound absorbance at 340 nm, fold over control | fold change at 10 µM | 65,000 tested, under 10 active;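 active means at 10 µM dose, initial 340 nm absorbance at least 2 fold that of control wells; inactive means change under 2 fold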;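 further: initial absorbance extrapolated from kinetic A340 decline of NADH oxidation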
Spn PMK inh: S. pneumoniae PMK inhibition. purified PMK, PK/LDH-coupled NADH absorbance 340 nm. inhibition, % at 10 µM. 0.49% of 65,000 active;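 active means top-ranked compounds by inhibition in the single 10 µM screen, taking a fixed number of the strongest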
DPM-DC inhibit: inhibitors of Streptococcus pneumoniae diphosphomevalonate decarboxylase. 0.49% of 65,000 active. purified DPM-DC, PK/LDH coupled NADH fluorescence. calls only at 10 µM. AID 556;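 active means the 320 compounds with the highest percent inhibition in the single-dose primary screen, excluding strongly autofluorescent ones, cut at about 32% in these data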;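 further: kinetic rate of NADH fluorescence loss reporting ADP formed by the decarboxylase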
NADH coupling: inhibition of NAD/NADH coupling enzymes, library profiling. coupled PK/LDH NADH assays, four targets. IC50, µM (series often up to 10 µM). AID 774. 0.02% of 65,000 active;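 active means single-dose screening hits from any of four coupled enzyme assays that gave an IC50 when retested across doses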;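 further: the DPM-DC format reads NADH fluorescence rather than 340 nm absorbance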
MK inhibit: S. pneumoniae mevalonate kinase inhibition | purified MK, PK/LDH-coupled NADH absorbance 340 nm | inhibition, % at 10 µM | 0.48% of 65,000 active | AID 555;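 active means ranked among the strongest by inhibition in the single 10 µM screen, a fixed top-ranked set picked for dose follow-up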
Fluor 339 460: intrinsic fluorescence of library compounds, ex339/em460 – biochemical, MLSMR library, data from DPM-DC assay, artefact control, profiling panel. 5.5% of 65,000 active. fluorescence fold increase at 10 µM. compound autofluorescence, ex339/em460 nm, NADH buffer; active compounds read high; 1 = no-compound wells, NADH background;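 active means at 10 µM, mean starting fluorescence two-fold or more over control wells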;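 further: signal is the first read of a kinetic run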
Numbers stand for hits; n = inactive; x = not tested or not shown; + = active, no number.

SMILES	A340 absorber	Spn PMK inh	DPM-DC inhibit	NADH coupling	MK inhibit	Fluor 339 460
O=C(CN1CCc2ccccc2C1)c1cccs1	n	n	n	n	n	n
COc1cc(-c2nnc3sc(-c4ccccn4)nn23)cc(OC)c1OC	n	n	n	n	n	n
CCN(CC)S(=O)(=O)c1ccc2c3c(cccc13)C(=O)N2	n	n	x	n	n	2.2
N#Cc1nc(Cc2cccc3ccccc23)oc1N1CCCCC1	n	n	n	n	n	n
COc1ccc(-c2cc(C(F)(F)F)nc(SCC(=O)Nc3cc(C)on3)n2)cc1OC	n	n	x	n	n	3.8
CCOC(=O)c1ccccc1NC(=O)C1COc2ccccc2O1 (centres undefined)	n	n	n	n	n	n
CCCOc1ccc(C2c3c(oc4cc(C)c(C)cc4c3=O)C(=O)N2CCCN(C)C)cc1OCC (centres undefined)	n	n	n	n	n	n
CC1(C)Cc2c(C#N)c(N3CCN(C(=O)c4ccccc4)CC3)nc(-c3ccco3)c2CS1	n	n	n	n	n	n
O=C(C(c1ccccc1)c1ccccc1)N1CCN(Cc2ccccn2)CC1	n	n	n	n	52	n
Cn1c(C(=O)NC2CCCC2)cc2c(=O)n(C)c3ccccc3c21	n	n	n	n	n	n
O=C(COC(=O)c1cc(=O)[nH]c2ccccc12)NC(=O)NC1CCCCC1	n	n	n	n	n	2
COc1ccccc1Oc1coc2cc(OC(=O)N3CCOCC3)ccc2c1=O	n	n	n	n	n	n
CCOc1cc2c(C)cc(=O)oc2cc1Cl	n	n	n	n	n	n
O=S(=O)(c1ccccc1)N1C2CCC1CC(O)(c1cccnc1)C2 (centres undefined)	n	n	n	n	n	n
Cc1cccn2c(=O)c3cc(C#N)c(=NC(=O)c4ccc5c(c4)OCO5)n(CC(C)C)c3nc12	n	n	+	n	n	2.5
Cc1ccc(S(=O)(=O)c2cc3c(=O)n4cccc(C)c4nc3n(Cc3ccco3)c2=N)cc1C	n	n	n	n	n	2.3
Cc1cccn2c(=O)c3cc(C(=O)NC4CCCC4)c(=N)n(C4CCCC4)c3nc12	n	n	x	n	n	2.4
Cc1ccc(S(=O)(=O)N2CCOCC(=O)NCCOCCNC(=O)COCC2)cc1	n	n	+	n	n	n
CCCn1c(CCC(=O)O)ccc1-c1cccs1	n	n	x	n	n	n
Cc1cc(N2CCN(c3nc(N4CCOCC4)nc4ccccc34)CC2)c2ccccc2n1	n	n	n	n	n	2.1
Cc1cccc(NS(=O)(=O)c2ccccc2)n1	n	n	x	n	n	2.1
CCOc1c(C)cc(-c2ncccc2O)cc1C	n	n	n	n	n	3.8
Nc1c(S(=O)(=O)c2ccccc2)c2nc3ccccc3nc2n1/N=C/c1ccco1	n	n	n	n	n	n
CC(C)Cn1c(SCc2nnc(-c3cccs3)o2)nc(O)cc1=O	n	n	n	n	n	n
COc1ccc2cc3cc(C(=O)NCC4CCCO4)oc3nc2c1 (centres undefined)	n	n	x	n	n	3.5
SMILES	A340 absorber	Spn PMK inh	DPM-DC inhibit	NADH coupling	MK inhibit	Fluor 339 460
N#Cc1cn(-c2ccccc2)nc1-c1cc2ccccc2oc1=O	n	n	x	n	n	2.4
O=C(CN1CCN(C(=O)N2CCCCC2)CC1)Nc1ccc(F)cc1	n	n	n	n	n	n
COc1ccccc1CC(=O)Nc1ccc(-c2nnc(-c3ccco3)o2)cc1	n	n	x	n	n	2.3
O=C(c1ccco1)N1CCN(c2ncnc3c2[nH]c2ccccc23)CC1	n	n	n	n	n	n
Cn1c(/C=N/n2cnnc2)nc2ccccc21	n	n	x	n	n	2.5
COc1cc(CC(=O)Nc2ccc(S(=O)(=O)N(C)C)cc2)cc(OC)c1OC	n	n	n	n	n	n
COc1ccc(-c2nc(C#N)c(NCCCN(C)C)o2)cc1OC	n	n	x	n	n	3.1
CCOC(=O)C1CCN(C(=O)c2cn(CCOC)c(=O)c3c2c2ccccc2n3C)CC1	n	n	x	n	n	4.9
Fc1cccc2sc(Nc3nnc(-c4ccccc4)o3)nc12	n	n	x	n	n	4.9
Cc1ccc2oc(=O)c3cc(C(=O)NCc4ccco4)sc3c2c1	n	n	x	n	n	2

Screening results (PubChem)
